Tests used:
Assay in all cases: PBM binding z-score (relative to random genomic background probes); higher = stronger binding; sequences stand for … in GC…GCGATTGACAGCGTAGAATGAAGG
[1] = test system: FXR:RXRa (NR concentration 270 nM, RXRa partner concentration 90 nM)
Summary of the method: (§1)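 Binding z-scores were set against random background probes. The data came from custom Agilent 4×180K protein-binding microarrays carrying double-stranded probes with 34-nt variable regions, incubated 1 h with ligand-free nuclear receptor dimers. Partner-specific antibodies detected binding, and scanned fluorescence was regression-normalized.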

[2] = test system: LXRa:RXRa (NR concentration 270 nM, RXRa partner concentration 90 nM)
Summary of the method: as §1

[3] = test system: LXRa homodimer (NR concentration 270 nM)
Summary of the method: as §1

[4] = test system: LXRb:RXRa (NR concentration 270 nM, RXRa partner concentration 90 nM)
Summary of the method: as §1

[5] = test system: LXRb homodimer (NR concentration 270 nM)
Summary of the method: as §1

[6] = test system: PPARa:RXRa (NR concentration 270 nM, RXRa partner concentration 90 nM)
Summary of the method: as §1

[7] = test system: PPARg:RXRa (NR concentration 180 nM, RXRa partner concentration 90 nM)
Summary of the method: as §1

[8] = test system: PPARg:RXRa 270nM:90nM, anti-RXR (NR concentration 270 nM, RXRa partner concentration 90 nM)
Summary of the method: as §1

[9] = test system: PPARg:RXRa 30nM:10nM, anti-RXR (NR concentration 30 nM, RXRa partner concentration 10 nM)
Summary of the method: as §1

[10] = test system: PPARg:RXRa 90nM:30nM, anti-RXR (NR concentration 90 nM, RXRa partner concentration 30 nM)
Summary of the method: as §1

[11] = test system: PPARg:RXRa DBDmut IVT, anti-RXR (DBD mutation: RXRa K156A/R161A, NR concentration 270 nM, RXRa partner concentration 90 nM)
Summary of the method: as §1

[12] = test system: PPARg:RXRa IVT, anti-PPARg (NR concentration 270 nM, RXRa partner concentration 90 nM)
Summary of the method: as §1

[13] = test system: PPARg DBDmut:RXRa IVT, anti-PPARg (DBD mutation: PPARg1 K132A/R137A, NR concentration 270 nM, RXRa partner concentration 90 nM)
Summary of the method: as §1

[14] = test system: PPARg DBDmut IVT, anti-PPARg (DBD mutation: PPARg1 K132A/R137A, NR concentration 270 nM)
Summary of the method: as §1

[15] = test system: PPARg homodimer (NR concentration 180 nM)
Summary of the method: as §1

[16] = test system: PXR:RXRa (NR concentration 270 nM, RXRa partner concentration 90 nM)
Summary of the method: as §1

[17] = test system: PXR homodimer (NR concentration 270 nM)
Summary of the method: as §1

[18] = test system: RARa:RXR (NR concentration 270 nM, RXRa partner concentration 90 nM)
Summary of the method: as §1

[19] = test system: RARa homodimer (NR concentration 270 nM)
Summary of the method: as §1

[20] = test system: RARb:RXRa (NR concentration 270 nM, RXRa partner concentration 90 nM)
Summary of the method: as §1

Row | Sequence | PBM binding z-score [1] | PBM binding z-score [2] | PBM binding z-score [3] | PBM binding z-score [4] | PBM binding z-score [5] | PBM binding z-score [6] | PBM binding z-score [7] | PBM binding z-score [8] | PBM binding z-score [9] | PBM binding z-score [10] | PBM binding z-score [11] | PBM binding z-score [12] | PBM binding z-score [13] | PBM binding z-score [14] | PBM binding z-score [15] | PBM binding z-score [16] | PBM binding z-score [17] | PBM binding z-score [18] | PBM binding z-score [19] | PBM binding z-score [20]
1 | AGTCAAAGTACAGGACGAGGTAACGTAAAGCACG | 0.0471 | -0.247 | 0.0589 | -0.158 | -0.441 | -0.0272 | 0.99 | 0.138 | 0.254 | 0.0519 | -0.428 | 0.795 | 0.576 | 0.384 | 0.381 | -0.161 | 0.4 | 0.278 | -0.0608 | 0.641
2 | CCTGCTACGTCAATGGTCAGCTAAAGCAGCTCGC | -0.5 | -0.409 | -0.45 | -0.531 | -0.36 | -0.295 | -0.37 | -0.498 | -0.833 | -0.566 | 0.218 | -0.566 | -1.15 | -0.483 | -0.41 | -0.469 | -0.413 | -0.14 | -0.629 | 0.0938
3 | TCATATAGGTAAATGCTAGGTGAAGGTCCGATCT | 0.907 | 0.779 | 0.342 | 0.347 | 0.0631 | 1.29 | 0.837 | 2.13 | 3.86 | 2.91 | 4.03 | 2.74 | 1.1 | 0.608 | 0.952 | 0.662 | 0.475 | 0.786 | 1.04 | 0.552
4 | TTACCAAGGTTAAGGTCGTTGATCCCTCTGTAGA | 4.22 | 4.15 | 0.608 | 2.66 | -0.123 | 3.38 | 1.85 | 3.34 | 1.44 | 2.99 | 0.95 | 2.15 | 0.246 | 0.342 | 1.05 | 3.04 | 1.3 | 3.04 | -0.0492 | 3.04
5 | TGTCGGAGGACACGAAGGTCAGAGCTTTCCAGAG | 1.23 | 1.44 | -0.131 | 0.759 | -0.905 | 1.81 | 0.574 | 1.14 | -0.39 | 0.47 | -0.402 | 1.54 | -0.86 | -0.906 | 1.05 | 1.79 | 0.826 | 1.84 | 0.146 | 3.46
6 | TCATGTAGATCAATAGAGGTTAAGAAAGTGCGCT | 1.01 | 3.41 | 0.701 | 1.95 | 0.112 | 1.83 | 0.225 | 1.59 | 3.1 | 1.96 | 2.25 | 0.891 | 0.493 | 0.436 | 0.475 | 3.08 | 0.426 | 1.85 | 0.825 | 1.02
